High-throughput results deposited in PubChem BioAssay by National Center for Advancing Translational Sciences (NCATS).
a7 integrin act: activators of alpha7 integrin expression for muscular dystrophy. alpha7betagal myoblasts, beta-gal FDG fluorescence, 48 h. AID 624291. Potency, µM (highest dose often 38.3 µM), usual class: activators. 350,000 tested, 0.064% active; active means well fitted activation curve with a large enough effect; inconclusive means small, poorly fitted or top-dose-only effect; inactive means no such curve, though single readings can be large or run the other way; further: nearly all actives have a fitted effect of over 60% in size
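Alpha7betagal+/- myoblasts (passage 13) were plated 16-24 hr, then exposed to compounds (1:260 dilution of DMSO stock) for 48 hours at 37C. After MPER lysis, β-galactosidase reporter activity was read as FDG fluorescence (ex 480/em 540) after 30 minutes.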
DRD3 antagonist: blocks the human D3 dopamine receptor; D3R cells, DiscoveRx beta-arrestin luminescence, antagonist mode; stronger effect = lower value; max response, negative = inhibition, %; 360,000 tested, 2.5% active; P35462; in the data active means max response below about -50%; inconclusive means no clear call, values can overlap the other calls
Target sequence (P35462 whole entry, looked up): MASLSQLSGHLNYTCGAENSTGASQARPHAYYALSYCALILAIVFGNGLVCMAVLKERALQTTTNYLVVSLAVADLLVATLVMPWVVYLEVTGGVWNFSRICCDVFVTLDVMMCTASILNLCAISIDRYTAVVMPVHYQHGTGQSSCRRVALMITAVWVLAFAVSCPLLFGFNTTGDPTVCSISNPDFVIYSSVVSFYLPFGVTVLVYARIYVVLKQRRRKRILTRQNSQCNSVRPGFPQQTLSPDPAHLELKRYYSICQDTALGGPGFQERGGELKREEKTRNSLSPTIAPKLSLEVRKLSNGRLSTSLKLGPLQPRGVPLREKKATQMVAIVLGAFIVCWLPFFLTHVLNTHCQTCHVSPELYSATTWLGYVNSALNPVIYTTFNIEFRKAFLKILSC
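Cells plated overnight at 1500 cells/well, then exposed to library compounds with dopamine controls for 90 minutes at 37 degrees C. DiscoveRx reagent added for 30–60 minutes at room temperature; luminescence read, quantitative HTS format.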
D3 ag: activates the human D3 dopamine receptor | P35462 | D3R DiscoveRx beta-arrestin cells, luminescence, 90 min | max activation, % | 410,000 tested, 0.58% active | AID 652048; in the data active means max activation above about 30%
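Agonist mode: compounds and dopamine controls were applied to plated cells for 90 min at 37 degrees C after an overnight attachment at 1500 cells/well. Luminescent read-out followed 30 - 60 minutes at room temperature with DiscoveRx detection reagent.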
Of the large screens only hits and unclear results are named; the others gave an inactive call. This is a sample that favours compounds with a hit; in the whole collection about 2.9% have one here.

CCOc1ccc(C2/C(=C(\O)c3ccc4c(c3)OCCO4)C(=O)C(=O)N2CCN2CCOCC2)cc1OC (centres undefined)	none
COc1ccc(C2=CC(=O)N(Nc3ccccc3)C2=O)cc1	DRD3 antagonist -62
COCc1nnc(NS(=O)(=O)c2ccc(OC)cc2)s1	none
CC(CNC1CCCCC1)OC(=O)c1ccccc1 (centres undefined)	DRD3 antagonist -99.6 (no result: a7 integrin act)
COc1ccc(O)c(CN2CCN(C/C=C/c3ccccc3)CC2)c1	DRD3 antagonist -76
Cc1cccc(NC(=O)CN2C(=O)CCSc3ccc(S(=O)(=O)N4CCOCC4)cc32)c1C	none
CCOc1ccc(-n2c(C)c(C(C)=O)c3cc(OCC(N)=O)ccc32)cc1	none
Cc1ccc(S(=O)(=O)Nc2cccc3cccnc23)c([N+](=O)[O-])c1	DRD3 antagonist -56
CCCNc1nc2c(c(=O)n(C)c(=O)n2C)n1CCC(C)C	none
O=C(CCc1nc2ccccc2c(=O)[nH]1)Nc1ccc(F)cc1	DRD3 antagonist -53.7
O=C(O)CCSc1ccc([N+](=O)[O-])cc1[N+](=O)[O-]	none
COC(=O)C1=Cc2cc(OC)cc([N+](=O)[O-])c2OC1N1CCOCC1 (centres undefined)	none
COc1ccc(-n2nnnc2C(CCc2ccccc2)N2CCN(C/C=C/c3ccccc3)CC2)cc1 (centres undefined)	DRD3 antagonist -76 (no result: a7 integrin act)
O=c1[nH]c2ccc(S(=O)(=O)Nc3cc(Cl)ccc3O)cc2o1	none (no result: a7 integrin act, DRD3 antagonist)
Cc1cc(=O)oc2c(C)c(OC(C)C(=O)NC(Cc3c[nH]c4ccc(O)cc34)C(=O)O)ccc12 (centres undefined)	DRD3 antagonist inconclusive
COc1ccccc1-c1cc(C(F)(F)F)nc(S(=O)(=O)CCCC(=O)NCc2ccc(F)cc2)n1	DRD3 antagonist -67
CCC(C)(C)C1CCC(=NNC(=S)Nc2cccnc2)CC1 (centres undefined)	DRD3 antagonist -64
O=C(CS(=O)CC(=O)N(CC(=O)NC1CCCC1)C1CCCCC1)Nc1ccc(F)cc1 (centres undefined)	none
CC(=O)N1CCc2c(sc3c2c(=O)n(-c2ccccc2Cl)c(=O)n3C)C1	D3 ag 30.9 (no result: a7 integrin act, DRD3 antagonist)
O=S(=O)(Nc1ccc(-n2cccc2)cc1)c1ccc(F)cc1	none
COc1cc(CO)ccc1OCC(=O)Nc1ccc(Br)cc1	a7 integrin act inconclusive
COCCCNC(=O)N1CCN(c2nnc(C)c3c(C)n(-c4ccc(Cl)cc4)nc23)CC1	none (no result: a7 integrin act, DRD3 antagonist)
CN1CCC(N(C)S(=O)(=O)c2ccc(NC(=O)COc3ccc(Cl)cc3)cc2)CC1	none
CC(=O)Nc1ccc(NC(=O)CN(c2ccc(F)cc2)S(=O)(=O)c2ccc3c(c2)OCCO3)cc1	none
Cc1ccc(NC(=O)CSc2nc3ccccc3c(=O)n2CCCC(=O)N2CCCC2)cc1	none
Cc1cccnc1C(NC(=O)C1CCN(CCCc2ccccc2)CC1)c1ccc(F)cc1 (centres undefined)	DRD3 antagonist -70 (no result: a7 integrin act)
COc1ccccc1N1CCN(C(CNC(=O)C(=O)NCc2ccc(F)cc2)c2cccnc2)CC1 (centres undefined)	none (no result: a7 integrin act, DRD3 antagonist)
Cc1noc(C)c1COc1ccc(C(=O)O)cc1	D3 ag 33
CN(C)C1CN(Cc2cn(Cc3cccc(C(F)(F)F)c3)nn2)S(=O)(=O)C1 (centres undefined)	none (no result: a7 integrin act)
CSc1nc(N)nc2c1ncn2CC(=O)N[C@H](C)c1cccc2ccccc12	none
COc1ccc2[nH]c(C)c(C(=O)CN3CCN(C/C=C/c4ccccc4)CC3)c2c1	DRD3 antagonist -57
COc1ccccc1N1CCN(CCCN2C(=O)C3CCCN3C2=O)CC1 (centres undefined)	DRD3 antagonist -83
C=CCc1ccccc1OCC(=O)O	none
CCn1c(COc2ccccc2OC)nc2ccccc21	none
COc1ccc(F)c(CN2CCCC(CO)(Cc3cccc(Cl)c3)C2)c1 (centres undefined)	DRD3 antagonist inconclusive
O=C(COc1ccc2cc(Br)ccc2c1)N1CCCC1	none
CCSc1ccc([C@@H]2[C@H]3C(=O)N(CC)C(=O)[C@H]3[C@]3(C(=O)OC)CCCCN23)cc1OC	D3 ag 62.7
CCc1nc(SCC(=O)c2ccccc2)c2c(=O)n(C)c(=O)n(C)c2n1	none
O=C(O)CCSc1nnc(COc2cccc3cccnc23)n1-c1ccccc1	none
Cc1nc2ccc(NC(=O)c3ccc(Cl)c([N+](=O)[O-])c3)cc2s1	none
Cc1ccc(N=Nc2c(C)[nH]n(C(N)=S)c2=O)cc1	a7 integrin act inconclusive, DRD3 antagonist inconclusive
CCOC(=O)N1CCC(NCCNC(=O)c2ccco2)CC1	none
Cc1cccc(NC(=O)CSc2nc3c(sc4ccccc43)c(=O)n2CCCC(=O)NC2CCCC2)c1	none (no result: a7 integrin act, DRD3 antagonist)
CCOC(=O)c1c(C)[nH]c(C)c1S(=O)(=O)NCCN1CCN(c2cc(Cl)ccc2C)CC1	DRD3 antagonist inconclusive
